Screening results from PubChem BioAssay.
tim23-1 inh: growth inhibitors of tim23-1 mutant yeast, primary screen, luminescence, uHTS; S. cerevisiae tim23-1 growth, BacTiter-Glo luminescence, 24 h; inhibition, % at 20 µM; actives 1.3% (n = 330,000); AID 463212, 2010;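 active = growth inhibition of the mutant yeast at or above 50%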;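 note: temperature-sensitive mutant grown at 25 °C; plate controls were DMSO-treated mutant yeast for no effect and medium wells lacking yeast for full effect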
NALP3 yeast inh: NALP3 inflammasome inhibitors in reconstituted yeast, primary screen, luminescence, uHTS; Yeast reconstituted NLRP3/ASC/caspase-1, beta-gal luminescence, 24 h; inhibition, % at 10 µM; actives 0.39% (n = 330,000);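 active = inhibition of 50% or more; inactive = inhibition below 50%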;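 note: plate controls were induced DMSO wells for no effect and uninduced yeast grown without galactose for full effect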
NALP1 inh: NALP1 inflammasome inhibitors in reconstituted yeast, colorimetric, S. cerevisiae, triplicate retest | S. cerevisiae NALP1/ASC/caspase-1 growth, X-gal OD620, 72 h | inhibition, % at 10 µM | actives 0.61% (n = 280,000); in the data active = inhibition mostly above about 24%, no sharp cut-off; inactive = mostly below about 32%
V-ATPase pHluor: regulators of yeast V-ATPase proton pumping, primary screen, pHLuorin cytosolic pH fluorescence. S. cerevisiae. response, % at 10 µM. actives 0.37% (n = 350,000). AID 504577, 2011; in the data active = response mostly above about 7.3%, no sharp cut-off; inactive = mostly below about 5.4%; note: actives read high
TIM10 inh: growth inhibitors of isogenic TIM10 control yeast, primary screen, counter-screen for tim10-1 yeast inhibitor project, luminescence, uHTS. S. cerevisiae TIM10 strain growth, BacTiter-Glo luminescence, 24 h. inhibition, % at 10 µM. actives 1.4% (n = 330,000). AID 463195, 2010;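 active = inhibition of 40% or more at the single tested concentration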;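 note: wild-type TIM10 isogenic control strain grown at permissive 25 °C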
tim10-1 inh: growth inhibitors of tim10-1 mutant yeast, primary screen, luminescence, uHTS | AID 463190, 2010 | actives 2.2% (n = 330,000) | S. cerevisiae tim10-1 ts strain growth, BacTiter-Glo, 24 h | inhibition, % at 20 µM;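 active = inhibition of at least 40%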;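 note: mutant grown at 25 °C; 0% = DMSO wells with yeast and 100% = wells holding no yeast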
TIM10 conf: growth inhibitors of wild-type TIM10 yeast, confirmation, counter-screen for tim10-1 synthetic lethality project, single concentration, luminescence, S. cerevisiae; actives 63% (n = 4,600); AID 463215, 2010; S. cerevisiae tim10 strain growth, BacTiter-Glo luminescence, 24 h; shares compounds with TIM10 inh; inhibition, % at 10 µM;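 active = inhibition of yeast growth at or above a set limit in either of two replicates at 10 µM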;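 note: this counterscreen used the strain with wild-type TIM10; 0% = yeast with DMSO and 100% = medium wells lacking yeast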
Starred values were filed as active, the others as inactive; / = no result shown. Rows were chosen to be rich in hits. Some 4.2% of all compounds tested hit in one or more screens of this group.

SMILES	tim23-1 inh	NALP3 yeast inh	NALP1 inh	V-ATPase pHluor	TIM10 inh	tim10-1 inh	TIM10 conf
O=C1C(Nc2cccc(O)c2)=C(N2CCCCC2)C(=O)c2ccccc21	16.8	-1.9	13.1	-3.7	45.8*	10.7	39.6*
CCOC(=O)c1c(-c2ccc(C)o2)csc1NC(=O)CSc1nnnn1-c1ccccc1	-0.6	30.1	12.1	0.8	3.8	11.1	/
COc1ccc(/C=N/NC(=S)NCC2CCCO2)cc1 (stereo not drawn)	33.0	21.6	/	-1.2	44.4*	31.0	20.5
Cc1ccc(C(=O)CCS(=O)(=O)c2ccc(Br)cc2)cc1	17.2	14.1	0.8	-4.2	10.8	7.4	/
CCOc1cc(/C=N/NC(=O)COc2ccccc2C)ccc1OC(=O)c1cccs1	31.6	-3.5	22.6	2.2	40.6*	23.2	26.2
CC1CC(C)(C)NC(=S)N1CCCC(=O)Nc1ccc(Cl)cc1 (stereo not drawn)	-11.2	-2.8	6.0	-2.1	12.9	26.5	/
CCC(C)(C)n1nnnc1C(c1ccc2ncccc2c1)N1CCCCCC1 (stereo not drawn)	41.5	8.8	-3.9	3.4	42.9*	35.4	-22.0
O=C(COC(=O)c1ccccc1NCCO)NCCC1=CCCCC1	3.1	2.1	/	-1.3	-2.5	6.5	/
CCC(=O)N(Cc1cc2ccc(C)cc2[nH]c1=O)c1ccccc1OC	22.2	10.8	4.9	-2.8	-0.2	7.5	/
CCOC(=O)NN=C1c2ccccc2-c2ccccc21	34.7	-1.3	5.5	-2.9	10.8	18.6	/
COc1ccc(C)cc1Nc1nnc(C)c(=O)[nH]1	1.8	16.5	-1.9	0.2	-9.0	14.2	/
O=C(c1ccc(Cl)cc1)c1cc(-c2ccccn2)c(N2CCOCC2)s1	39.4	9.3	11.8	5.5	40.0*	36.7	16.4
COc1ccc(C)cc1NC(=O)CN1C(=O)COc2ccc(S(=O)(=O)N3CCC(C)CC3)cc21	6.0	15.1	17.2	0.2	12.3	-4.6	/
COc1ccccc1NC(=S)N(Cc1ccc(C)cc1)Cc1cccnc1	29.5	9.4	0.8	0.1	46.6*	38.1	14.9
Cc1cccc(CCN=c2c([N+](=O)[O-])nn(-c3ccccc3)n2O)c1	18.7	13.7	6.6	1.0	26.3	39.7	/
CCCN(c1ccccc1C(=O)O)S(=O)(=O)c1ccc2c(c1)n(C)c(=O)n2C	6.2	4.1	16.9	-0.7	-4.5	4.0	/
CC(C)c1nc(SCC(=O)NCC2CCCO2)c2c(=O)n(C)c(=O)n(C)c2n1 (stereo not drawn)	6.9	17.6	0.6	5.3	-10.3	4.8	/
COc1ccc(C2/C(=C(/O)c3ccc(C)cc3)C(=O)C(=O)N2CCCN2CCOCC2)cc1 (stereo not drawn)	5.9	18.4	11.9	0.6	-8.9	-0.9	/
CC(C)CC(=O)NC(=S)Nc1ccc(NC(=O)c2ccco2)cc1	39.5	0.9	20.5	-2.4	46.5*	15.0	-23.1
CN(C)S(=O)(=O)c1cccc(NC(=S)NC(=O)C2CCCCC2)c1	43.4	-52.5	16.4	3.8	41.1*	24.2	35.3*
O=C1C2CCCN2C(c2ccco2)N1c1ccc(F)cc1 (stereo not drawn)	-7.4	-5.5	17.2	4.5	-7.7	9.1	/
CCCOc1cccc(C(=O)NC(=S)Nc2cccc(C(F)(F)F)c2)c1	22.7	21.1	0.4	1.3	41.1*	17.4	16.9
COc1ccc(NC(=O)Cc2coc3cc(C)ccc23)cn1	-0.9	26.1	12.6	-3.5	8.4	-22.6	/
CCC(C)NC(=O)c1cc2cc3ccc(OC)cc3nc2s1 (stereo not drawn)	36.7	3.7	46.2	4.2	45.8*	27.4	24.9
COc1ccc(Cc2nc(C)cc(Cl)n2)cc1[N+](=O)[O-]	-8.5	17.0	13.5	0.4	41.9*	-3.6	-4.0
SMILES	tim23-1 inh	NALP3 yeast inh	NALP1 inh	V-ATPase pHluor	TIM10 inh	tim10-1 inh	TIM10 conf
CC(C)NC(=O)N(C)C[C@@H]1Oc2c(NC(=O)C3CCOCC3)cccc2C(=O)N([C@@H](C)CO)C[C@H]1C	-21.0	4.8	/	-0.4	96.6*	-8.3	-10.1
Cc1cc2n(n1)SC(Nc1cccc3ccccc13)N2 (stereo not drawn)	22.8	19.4	-1.0	-0.9	41.8*	38.2	23.4
Cc1ccsc1/C=N/NC(=S)NCc1ccccc1	27.7	34.9	14.5	6.0	54.0*	34.6	43.8*
COc1ccc(CN(C)C(=O)c2cccc(C(=O)N(C)Cc3ccc(OC)cc3)c2)cc1	26.1	2.1	19.1	-0.7	1.1	28.4	/
CCOC(=O)/C(C#N)=C/c1ccc(OC)c(OC)c1	10.7	0.1	5.8	-3.9	-0.5	1.6	/
CCCN(S(=O)(=O)c1ccccc1F)S(=O)(=O)c1ccccc1Br	30.4	18.7	12.4	4.8	12.0	26.9	/
Cn1c(SCC(=O)N/N=C/c2ccc([N+](=O)[O-])s2)nnc1-c1ccccc1	43.3	22.4	41.8	2.2	71.0*	28.1	82.1*
Cc1c(Cl)cccc1NC(=S)NCCC(C)C	23.1	-16.2	22.5	-1.8	49.2*	29.3	34.1*
CCOC(=O)c1cc(-c2cccc([N+](=O)[O-])c2)n[nH]1	0.2	22.8	30.0*	1.3	47.8*	36.2	28.2*
Cc1nn(-c2ccccn2)c2c1C(=O)CC(C)(C)C2Br (stereo not drawn)	5.8	5.7	14.4	0.5	-24.0	13.5	/
O=C(CSc1nnc(CNC(=O)c2cccs2)o1)Nc1ccccc1C(F)(F)F	11.0	2.7	-11.5	0.6	-12.0	17.1	/
CN(C)CCCn1c(SCC(=O)Nc2nc(-c3cccc(Br)c3)cs2)nc2ccccc2c1=O	-10.2	20.8	/	-6.5	43.2*	23.4	25.3
Cc1cccc(/C(N)=N/OC(=O)Cc2ccccc2)c1	29.8	5.7	-12.1	6.2	34.4	37.4	/
Cc1ccc(C2=CC(=O)C[C@H](c3ccc(Cl)cc3)C2)cc1	44.7	6.4	/	4.1	6.4	5.6	/
CC(C)(C)c1ccc(OCC(O)CN2CCOCC2)cc1 (stereo not drawn)	-3.6	18.3	/	-1.8	48.3*	3.7	8.5
O=C1CCc2cc(S(=O)(=O)N3CCC(C(=O)NC4CCCc5ccccc54)CC3)ccc2N1 (stereo not drawn)	19.6	11.9	-25.6	0.6	15.0	11.8	/
COC(=O)CCC(=O)Nc1cccc([N+](=O)[O-])c1	10.3	6.1	6.4	-2.5	13.8	16.2	/
COc1ccc(CN2CCN(c3cccc(C)c3C)CC2)cc1OC	8.2	-35.8	33.8	-1.2	-0.8	10.7	/
